This is part of a sample that, as a whole, favours compounds with a hit. Of some 83,000 tested, about 20% had one in any assay.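 Method: cells in 96-well plates; compound added at one concentration; 48 h incubation; percent growth measured; values under 10 scored active.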 Values without a mark were called inactive. The source made the active and inactive calls.

Data on 8 compounds can be found in PubChem BioAssay (NCI).

What all share (assay): NCI-60 one-dose screen, 48 h (100 = growth as untreated, 0 = no growth, -100 = all killed)
Holding throughout (conditions): 10 µM unless noted

The test system of assay [1] is DU-145 prostate.
Assay [2] relates to K-562 leukemia.
Assay [3] has as its system MALME-3M melanoma.
The subject of assay [4] is MDA-MB-231 breast.
For assay [5], the system named is RXF 393 renal.
The test system of assay [6] is SF-268 CNS.
The test system of assay [7] is SF-295 CNS.
The test system of assay [8] is SF-539 CNS.
For assay [9], the system named is UACC-257 melanoma.
In assay [10] the test system is M14 melanoma.
Assay [11] deals with HCT-15 colon.
Assay [12] relates to HT29 colon.
Assay [13] relates to SNB-75 CNS.
Assay [14] relates to SNB-19 CNS.
In assay [15] the test system is U251 CNS.
The test system of assay [16] is SK-MEL-5 melanoma.
The test system of assay [17] is UACC-62 melanoma.
The test system of assay [18] is LOX IMVI melanoma.
The subject of assay [19] is SK-MEL-28 melanoma.
Assay [20] has as its system PC-3 prostate.

As for `Cc1nc2sc(C(=O)Nc3cccc4ccccc34)c(N)c2cc1C(O)c1ccccc1` (configuration not stated), the growth in assay [1] is 5.38% (active); in [2] it was 4.79% (active); in assay [3], 46.9%; in assay [4], 17.1%; in [5], 36.2%; in assay [6] it was 23.5%. Also, the growth in [7] was 10.2%; in [8], -7.12% (active); in [9], 51.6%; in [10] it was 7.59% (active); in [11], 13.1%; in assay [12], 10.5%. Further, the growth in assay [13] was 68.8%; in assay [14] it was 26.2%; in assay [15], 1.5% (active); in assay [16], -53.1% (active); in [17], 17.8%; in assay [18], 21.4%. For the same compound, in assay [19], the growth was 54.3%.
Turning to `CC(C)C1=NOC(=O)C1=Cc1cn(-c2ccccc2)nc1-c1ccc(F)cc1`, the growth in assay [1] was 74%; in assay [2] it was 29.2%; in assay [3] it was 90.8%; in assay [4] it was 98.1%; in [5] it was 82.2%; in [6] it was 91.2%. The growth in assay [7] was 95.5%; in assay [8] it was 89.6%; in [9], 91%; in [10], 67.4%; in [11], 61.4%; in [12], 28.8%. Further, the growth in assay [13] was 70.6%; in assay [14], 81.7%; in [15] it was 51.3%; in assay [16], 78.9%; in [17], 75.5%; in assay [18] it was 6.17% (active). The growth in assay [19] was 82.7%.
As for `O=c1c2cccc3c(N4CCCC4)ccc(c32)c2nc3ccccc3n12`, the growth in assay [1] is 78.1%; in [2], 76%; in [3], 70.4%; in [4] it was 77.1%; in assay [5], 103%; in assay [6], 92%. In addition, the growth in assay [7] is 59.8%; in assay [8], 91.3%; in [9], 91.8%; in assay [10] it was 91.5%; in assay [11] it was 78.6%; in assay [12], 77.8%. The growth in assay [13] is 73%; in [14], 76%; in assay [20] it was 67.9%; in assay [16], 64.5%; in assay [17], 62.6%; in assay [18], 51.7%. The growth in assay [19] was 90.9%.
With `CCN1CCN(C(=O)[C@]23CCC(C)(C)C[C@@H]2C2=CC[C@@H]4[C@@]5(C)CCC(=O)C(C)(C)[C@@H]5CC[C@@]4(C)[C@]2(C)CC3)CC1`, the growth in assay [1] was 76.6%; in assay [2], 21.1%; in assay [3], 40.5%; in assay [4], 56.5%; in [5], 61%; in assay [6], 41.5%. Further, the growth in assay [7] is 76.3%; in assay [8] it was 48.9%; in [9] it was 32.8%; in [10], 57.1%; in assay [11] it was 33.6%; in assay [12], 8.29% (active). For the same compound, the growth in assay [13] is 15.6%; in assay [14], 71.1%; in [20], 26.1%; in [16] it was 49.2%; in assay [17], 47.3%; in [18] it was 43.8%. In addition, the growth in assay [19] was 64.3%.
For `CC(=O)Oc1ccc(/C(=C(\C)c2ccc(Cl)cc2)c2ccc(OCCN3CCCCC3)cc2)cc1`, the growth in assay [1] is 61.9%; in assay [2], -47% (active); in [3], -6.44% (active); in assay [4] it was 50.8%; in [5], 29.3%; in assay [6], 58.6%. For the same compound, the growth in assay [7] was 9.07% (active); in assay [8], 28.2%; in [9], -34.9% (active); in assay [10], -35.1% (active); in [11], -16.3% (active); in assay [12], -25.9% (active). The growth in assay [13] was 41.7%; in assay [14], 42.2%; in [20], 28.1%; in assay [16] it was 37.1%; in [17], 42.8%; in assay [18], -65% (active). Also, in assay [19], the growth was -48.5% (active).
With `CCOC(=O)c1cc2c(n1C)-c1nc(NC(C)=O)sc1CCC2`, the growth in [1] is 94.3%; in assay [2], 96.6%; in [3] it was 108%; in assay [4], 55.1%; in assay [5], 83.1%; in assay [6], 77.4%. Moreover, the growth in assay [7] was 84.1%; in [8], 83.2%; in assay [9] it was 67.8%; in [10] it was 89.1%; in assay [11] it was 88.3%; in assay [12], 88%. Besides, the growth in [14] was 83.6%; in assay [15], 78.2%; in assay [20] it was 51%; in assay [16] it was 80.4%; in assay [17] it was 69.5%; in assay [18], 79.6%. For the same compound, in assay [19], the growth was 107%.
With `CC/C(=C(/c1ccc(Cl)cc1)c1ccc(OCCN2CCCCC2)cc1)c1ccc(OC)cc1`, the growth in [1] was 82.8%; in assay [2], 2.95% (active); in assay [3], 75.4%; in assay [4], 73.3%; in [5] it was 47.9%; in assay [6] it was 86.5%. Moreover, the growth was 55.1% in [7]; 65.5% in [8]; 54.2% in assay [9]; 28.2% in assay [10]; 18.5% in assay [11]; 11.9% in assay [12]. In addition, the growth in [14] was 72.4%; in assay [15], 40.6%; in assay [20], 30.9%; in assay [16], 36.6%; in [17] it was 78.8%; in [18] it was 53.4%. Moreover, in [19], the growth was 82.7%.
For `O=S(=O)(NCCCNc1nccc(-c2c(-c3ccc(F)c(O)c3)nc3sccn23)n1)c1ccccc1`, the growth is 69% in assay [1]; 37.6% in assay [2]; 0.08% (active) in assay [3]; 47.2% in assay [4]; 26.4% in assay [5]; 74.4% in assay [6]. Moreover, the growth was 92.6% in [7]; 88.2% in assay [8]; 19.6% in assay [9]; 12.6% in [10]; 68.5% in assay [11]; 51% in assay [12]. Moreover, the growth is 105% in [13]; 104% in assay [14]; 61.5% in [20]; 51.1% in assay [16]; 5.45% (active) in [17]; 18% in assay [18]. For the same compound, the growth in assay [19] is 24.1%.
